GSIS activator: GLuc luminescence reporter in INS-1E cells, primary screen for activators of glucose-dependent secretion of insulin; activation, % at 16.6 µM; INS-1E GLuc reporter insulin secretion, 2-3 h; 370,000 tested, 0.61% active; AID 743287;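 active means lowest replicate activation of at least 40%, so every replicate reaches that level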
F508del corr: correctors of CFTR F508del function in bronchial epithelial cells. AID 720511. activity (quench increase), % at 7.58 µM. CFBE cells, YFP halide quenching; stimulated with forskolin plus potentiator P3; % fluorescence drop versus neutral controls. 350,000 tested, 0.36% active;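 active means mean added fluorescence quench of at least 8% versus neutral control, with both replicates also reaching 8%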;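 further: cells transiently co-express mutant CFTR-F508del with the halide-sensitive YFP; corrector assay measuring rescue of mutant channel to the surface after 24 h compound exposure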
MITF TRPM1 HTS: increases MITF-driven TRPM1 promoter luciferase signal | SK-MEL-5 TRPM1-promoter luciferase, 24 h; % of positive control, neutral wells = 0 | activation, % at 12.5 µM | 300,000 tested, 0.75% active | AID 588334;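 active means mean activation of at least 80% with every replicate also reaching 80%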
Wnt bcat act: activates Wnt/beta-catenin signaling in a reporter cell assay; activator, plate reader; AID 743398; activation, % at 9.35 µM; 300,000 tested, 1.2% active; in the data active means activation above about 30%, passing the limit was not always enough
Env fusion inh: HIV envelope-mediated fusion inhibition | AID 651610 | HeLa-JRFL Env/CEM21 cell fusion, luciferase | inhibition, % at 12.3 µM | 360,000 tested, 1.1% active;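 active means mean replicate inhibition score of at least 50 and every replicate individually at or above 50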
Hits are given with their value; 0 = inactive; ? = inconclusive; - = not tested or not shown; ! = not active in a repeat; [ ] = dose if it differs, or a comment. An excerpt weighted towards active compounds, which were near 2.7% of everything screened.

SMILES	GSIS activator	F508del corr	MITF TRPM1 HTS	Wnt bcat act	Env fusion inh
COc1ccc2oc(C(=O)NC3CCCCC3)c(C)c2c1	0	0	112	0	0
COc1ccc(NC(=O)Nc2cccc3c2O[C@H](CN(C)C)[C@@H](C)CN([C@@H](C)CO)C3=O)cc1	0	0	-	-	-
COc1ccc(S(=O)(=O)N2CC[C@H]3[C@H](CO)Nc4ccc(-c5ccc(C#N)cc5)cc4[C@H]32)cc1	0	0	-	-	-
Cc1ccc(N2CS(=O)(=O)/C(=C/N(C)C)C2=O)cc1	-	-	0	49	0
C[C@H]1CN([C@@H](C)CO)C(=O)Cc2cc(NS(=O)(=O)c3ccccc3)ccc2O[C@H]1CN(C)C(=O)Nc1ccc2c(c1)OCO2	0	0	-	-	0
O=C(C[C@H]1CC[C@H](NS(=O)(=O)c2ccc(F)cc2)[C@H](CO)O1)N1CCC(Cc2ccccc2)CC1	-	0	-	-	0
COc1ccc(OC)c(NC(=O)CSc2nnc(C3CCCCC3)n2-c2ccccc2)c1	-	-	0	57.1	0
CC(=O)Nc1ccc(C(=O)COC(=O)c2cccs2)c(F)c1	0	0	127	57	-
Fc1cccc2sc(Nc3nc4ccccc4s3)nc12	0	-	0	36	0
CN1c2ccc(-c3ccc(F)cc3)cc2[C@@H]2[C@@H](CCN2C(=O)C2CCOCC2)[C@H]1CO	0	0	-	-	-
Cc1ccc2c(c1)C(=NC1CCCCC1)c1cc3ccccc3nc1-2	0	-	0	0	0
CCNC(=O)C[C@@H]1CC[C@H]2[C@@H](COc3ccc(NS(C)(=O)=O)cc3C(=O)N2C)O1	0	0	-	-	0
Cc1ccc(-c2nc3cc(C)c(Br)c(C)n3c2Cc2cccc(F)c2)cc1	0	0	-	0	0
COc1cccc(-c2cnc3c(c2)C(=O)N([C@@H](C)CO)C[C@@H](C)[C@@H](CN(C)C(=O)CN(C)C)O3)c1	0	0	-	-	0
Cc1ccc(-c2nc(CSCC(=O)NCc3cccnc3)c(C)o2)cc1	-	-	-	-	58.1
COc1ccc(-c2nc3ccccc3[nH]2)cc1	0	0	0	0	-
O=C(Nc1ccc(NC(=O)c2ccccc2F)cc1)c1cccs1	0	0	137	37	0
CO[C@@H]1CN(C)C(=O)c2ccc(NC(=O)NC3CCCCC3)cc2OC[C@@H](C)N(CC2CCOCC2)C[C@H]1C	0	0	-	-	0
Cc1ccc(-c2ccc(CCC(=O)O)n2NC(=O)c2ccc([N+](=O)[O-])cc2)cc1	0	0	0	54	0
CCC(=O)N1C[C@H](C)[C@H](OC)CN(C)C(=O)c2cc(NC(=O)C3CCOCC3)ccc2OC[C@H]1C	0	0	-	-	-
COc1ccc(C(=O)Nc2ccccn2)cc1	-	-	0	-	-
Cc1noc(C)c1S(=O)(=O)N(C)C[C@H]1OCCCC[C@H](C)Oc2ccc(NS(=O)(=O)c3ccc(Cl)cc3)cc2C(=O)N([C@H](C)CO)C[C@@H]1C	0	0	-	-	0
CCCNC(=O)C[C@H]1C[C@@H]2c3cc(NC(=O)Nc4ccc(F)cc4)ccc3O[C@@H]2[C@@H](CO)O1	0	0	-	-	0
COc1cccc(-c2ccc(C3[C@@H]4CN(C(=O)C5CCCCC5)C[C@H]3N4)cc2)c1 (stereo partly specified)	0	0	-	-	-
Cc1ccc(NC(=O)c2ccc(CSc3nnnn3C)cc2)cc1	-	-	97	-	-
SMILES	GSIS activator	F508del corr	MITF TRPM1 HTS	Wnt bcat act	Env fusion inh
COc1ccc2c3c([nH]c2c1)[C@H](CO)N(C(=O)Nc1ccc(F)cc1)CC31CCN(S(=O)(=O)c2ccc(C)cc2)CC1	0	0	-	-	-
c1ccc(-c2nc(-c3ccncc3)no2)cc1	0	-	0	-	-
O=C(NC(=S)Nc1cccnc1Cl)c1ccc(F)cc1	0	0	0	37	0
COC(=O)C[C@H]1CC[C@H]2[C@@H](COc3ccc(NS(C)(=O)=O)cc3C(=O)N2C)O1	0	0	-	-	-
C#Cc1ccc(NC(=O)C2(C)CCN2C(=O)c2cc(C)n(C)n2)cc1 (stereo unspecified)	0	8.1	-	0	-
COc1ccc2oc(=O)c(C(=O)N3CCN(c4ccccc4C)CC3)cc2c1	-	-	105	49	0
O=[N+]([O-])c1ccc(COc2ccc(CN3CCCCC3)cc2)cc1	0	0	?	0	0
Nc1ccc2nc(-c3ccc(Cl)cc3)[nH]c2c1	-	0	0	0	0
O=C(/C=C/c1ccc(Cl)c(Cl)c1)Nc1cccnc1	0	-	?	0	0
Cc1csc(NC(=O)Cc2c[nH]c3ccccc23)n1	-	-	93	-	-
O=[N+]([O-])c1nn(-c2ccccc2)n(O)c1=NCc1ccc2c(c1)OCO2	-	-	0	0	0
CCOC(=O)c1c(C)[nH]c(C(=O)OCc2ccc(C)cc2)c1C	0	0	0	0	0
CCOC(=O)C1CCN(C(=O)c2cc3c(C)cc(C)cc3[nH]2)CC1	0	0	0	0	0
CCSc1nc(-c2ccccc2)nc(C(Cl)Cl)n1	0	0	0	0	81
COc1ccc(OCCCSc2ncccn2)cc1	-	-	112.9	-	-
O=c1c(-c2ccc3c(c2)OCCO3)coc2cc(OC3OC(CO)C(O)C(O)C3O)ccc12 (stereo unspecified)	0	0	94	42	0
CCOC(=O)Cc1c(C)nc2c(-c3ccc(OC)cc3)c(C)nn2c1C	-	-	0	-	64
O=[N+]([O-])c1ccc(N=Nc2ncc[nH]2)cc1	0	0	0	54	0
CCc1ccc(N(C2C=CS(=O)(=O)C2)S(=O)(=O)c2ccccc2)cc1 (stereo unspecified)	86	-	0	-	0
C[C@@H]1CN([C@@H](C)CO)C(=O)Cc2cc(NC(=O)Nc3ccc(F)cc3)ccc2O[C@H]1CN(C)Cc1ccc(C(F)(F)F)cc1	0	0	-	-	69[16.7 µM]
O=C(Nc1nnc([C@@H]2C[C@H](O)[C@@H](CO)O2)s1)Nc1ccccc1F	0	0	-	39	0
O=C(COC(=O)C1CC2C=CC1C2)Nc1ccc2c(c1)OC(F)(F)O2 (stereo unspecified)	-	-	0	-	0
COC(=O)CN(C)C(=O)c1ccc2nc(Cc3cccc(Cl)c3)oc2c1	0	0	107	0	0
CCC(=O)OCC(=O)Nc1ccc2c(c1)OCO2	0	0	0	0	0
Cc1cc(C(=O)N/N=C/c2ccc3c(c2)OCO3)c2ccccc2n1	0	19	-	0	0
O=C(c1ccc(F)cc1)c1ccc(N2CCCC2)cc1	-	-	0	0	-
COC(=O)C1CCN(C(=O)/C=C/c2ccc(OC)cc2)CC1	-	-	0	57	0

Screening data deposited in PubChem by Broad Institute.
